# Molecular target: Interleukin-8 (IL8, CXCL8), C-terminal His-tagged (Homo sapiens, UniProt P10145 SEQ:1-72)
# Assay: competition; competition TR-FRET; L1 A to U, described as complete loss
# Settings: tags: C-terminal 6xHis (Sino Biological); ssRNA; 2'-F G, 2'-OMe A/C/U, 5' C6NH2, 3' idT
# Procedure: To better understand the sequence requirements and to confirm the stem structures of members of the Aptamer 3 family as determined from sequence covariation analysis from both the primary and secondary (degenerate) selections, a series of variants which included mutations and deletions to the predicted stems were synthesized and screened (Table 24). Activity of each of these variants were tested using a time resolved competition TR-FRET assay in which the labeled parent Aptamer 3 was competed with increasing concentrations of unlabeled variants for binding to IL8 (FIG. 14). Briefly, 2-fold dilutions of thermally equilibrated aptamers were made in TR-FRET Buffer (50 mM MOPS, pH 7.4, 125 mM NaCl, 5 mM KCl, 50 μM CHAPS, 0.1 mg/mL BSA, 1 mM CaCl₂, and 1 mM MgCl₂). 5 μL of aptamer or control solution was added to 5 μl mix of 10 nM C-terminal His-tagged-IL8, 60 nM ALEXA FLUOR® 647-labeled Aptamer, and 5 nM anti-His-Eu (Perkin Elmer) in a black wall low volume 384 well plate (Greiner). […] The plate was read on a Biotek CYTATION™ 5 plate reader. […]
# To confirm the importance of this residue, molecules were made and tested in which either loop L1 was deleted entirely (Aptamer 40) or was mutated to 5′-U-3′(Aptamer 41). In both cases, there was a complete loss of activity (>10-fold) as determined by competition TR-FRET assay (Table 25 and FIG. 15).
row,Sequence,binding signal
1,GAUGUCGGUAGAUUACGGGUAGAGUGACCGCAUC,> 10 fold worse than Aptamer 3

# From patent US20210230599, “STEM-LOOP COMPOSITIONS AND METHODS FOR INHIBITING INTERLEUKIN-8” (VITRISA THERAPEUTICS, INC., published 2021)
